The panel holds about 83,000 compounds, 20% with a hit somewhere; the sample as a whole holds those more often.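 Cell lines were cultured in 96-well plates, exposed to a single compound concentration, and assessed for percent growth 48 hours later.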 Unmarked numbers belong to inactive results. Active and inactive are the calls of the source. How the source made its calls: active means growth percent below 10; inactive means the rest.
Assays:
Assay in all cases: NCI-60 one-dose screen, 48 h (100 = growth as untreated, 0 = no growth, -100 = all killed)
Details in all cases: 10 µM unless noted
[1] = tested on: SK-MEL-2 melanoma
[2] = tested on: EKVX NSCLC
[3] = tested on: SN12C renal
[4] = tested on: UO-31 renal
[5] = tested on: TK-10 renal
[6] = tested on: ACHN renal
[7] = tested on: CAKI-1 renal
[8] = tested on: A498 renal
[9] = tested on: CCRF-CEM leukemia
[10] = tested on: MOLT-4 leukemia
[11] = tested on: SR leukemia
[12] = tested on: RPMI-8226 leukemia
[13] = tested on: OVCAR-5 ovarian
[14] = tested on: OVCAR-4 ovarian
[15] = tested on: SK-OV-3 ovarian
[16] = tested on: IGROV1 ovarian
[17] = tested on: OVCAR-3 ovarian
[18] = tested on: NCI/ADR-RES ovarian
[19] = tested on: OVCAR-8 ovarian
[20] = tested on: HS 578T breast

Structure (SMILES)	growth [1]	growth [2]	growth [3]	growth [4]	growth [5]	growth [6]	growth [7]	growth [8]	growth [9]	growth [10]	growth [11] [%]	growth [12]	growth [13]	growth [14]	growth [15]	growth [16]	growth [17]	growth [18]	growth [19]	growth [20]
N#Cc1c(-c2ccc(Cl)cc2)nc2n[nH]c(-c3ccc(Cl)cc3)c2c1-c1cccs1	58.6%	30.3%	45.7%	35.1%	97.3%	62.8%	39%	105%	38.1%	3.89% (active)	25.6	17.7%	75.8%	42.3%	54.2%	62%	63.5%	61.1%	–	–
C=C1CC[C@@H]2[C@]3(C)COC(c4cn[nH]c4-c4cccc(Br)c4)O[C@@H]3CC[C@@]2(C)[C@@H]1C/C=C1/C(=O)OCC1O (stereo partly specified)	-69.8% (active)	-62.3% (active)	-77.7% (active)	-100% (active)	-59.7% (active)	-100% (active)	-39.3% (active)	-93.7% (active)	-15.6% (active)	12.2%	–	-6.49% (active)	-76.2% (active)	10.8%	-33% (active)	-60.2% (active)	-97.6% (active)	-50.1% (active)	-42.5% (active)	5.38% (active)
N/C(=N\c1nc2ccccc2s1)NC(=O)Nc1ccccc1Br	-0.501% (active)	27.1%	-39.3% (active)	11.3%	-15.6% (active)	-39.3% (active)	-17.4% (active)	26.2%	12.6%	21.5%	–	-0.145% (active)	-17% (active)	-59.1% (active)	-6.97% (active)	11.5%	-72.3% (active)	-57.1% (active)	-55.7% (active)	-5.34% (active)
c1ccc(-c2csc(Nc3cccc(Nc4nc(-c5ccccc5)cs4)c3)n2)cc1	64.9%	37.7%	43.4%	32.3%	68.6%	36.2%	34.9%	85.5%	38.6%	13.7%	–	49.3%	64.5%	37.6%	97.5%	34.1%	53.2%	26.1%	39.9%	56.5%
COc1cc2c(c(OC)c1OC)C(=O)CC(c1cccc(NC(=O)c3cccc(NC(=O)[C@H](C)NC(=O)OC(C)(C)C)c3)c1)O2 (stereo partly specified)	50.9%	93.3%	59.9%	44.1%	101%	41.5%	42.2%	104%	31.2%	36.5%	–	36.5%	123%	51.8%	91.9%	65.3%	52.9%	80%	28.2%	73.6%
Cc1c(C(=O)NNC(=O)c2ccc(Cl)cc2)nnn1-c1ccc(Br)cc1	107%	99.4%	102%	75.9%	95.4%	102%	87.9%	139%	90.3%	85.4%	84.3	98.2%	95.2%	96.5%	90.2%	105%	115%	97.5%	–	–
O=C1CCCc2cc(OCC(=O)N3CCCCC3)ccc2N1	111%	104%	114%	92.9%	104%	107%	96.7%	114%	98.4%	102%	–	101%	123%	103%	111%	121%	110%	109%	104%	105%
COc1ccc(/C=C/c2nc3ccccc3n3c(-c4ccc(Cl)cc4)nnc23)cc1	99.8%	88.7%	91.7%	66.4%	106%	93.5%	72.2%	85.3%	78.1%	72.6%	–	81.4%	102%	81%	98.4%	66.8%	99%	94.4%	92.7%	96.2%
C#CCOc1cc(N(CC)CC)ccc1C(C(=O)NC(C)(C)C)N(C(=O)C1CCc2cc(F)ccc2O1)c1ccc(F)cc1 (stereo unspecified)	-24.7% (active)	37.8%	48.9%	30.4%	68.7%	33.5%	30.7%	78.5%	40.4%	9.55% (active)	–	25.4%	69.7%	51%	62.4%	68.2%	47.9%	56.8%	52.4%	64.4%
COc1ccc(NC(=O)[C@H](C)N)cc1C(=O)Nc1cccc(C2CC(=O)c3c(cc(OC)c(OC)c3OC)O2)c1 (stereo partly specified)	101%	97.2%	93.8%	73%	102%	87.1%	82%	97%	57.4%	59.8%	–	55.3%	104%	81.7%	146%	98.7%	91.9%	86.1%	68.8%	95.8%
CCOC(=O)C1=C(N)N(c2ccccc2)C2=C(C(=O)CC(C)(C)C2)C1c1ccc(N2CCOCC2)cc1 (stereo unspecified)	97.4%	95.4%	95.7%	90.3%	108%	96.7%	82.1%	110%	105%	99.2%	83.8	96.2%	101%	101%	102%	108%	113%	100%	–	95.1%
O=C(/C=C/c1ccc(O)c(O)c1)NC1CCOC1O (stereo unspecified)	113%	97.1%	96.4%	80.4%	109%	104%	92.9%	109%	96.4%	96.3%	–	97.4%	114%	108%	94.8%	111%	103%	105%	95.7%	89.1%
CN(C)CCn1c2ccccc2c2nc3ccc([N+](=O)[O-])cc3nc21	-10.6% (active)	17.3%	-9.41% (active)	-47.6% (active)	-1.22% (active)	-40.8% (active)	-23.8% (active)	-41.7% (active)	17.6%	8.56% (active)	–	20.3%	-0.168% (active)	16.6%	8.18% (active)	4.78% (active)	7.62% (active)	8.38% (active)	-15.6% (active)	10.1%
CCN(CC)C(=O)N/C(N)=N/c1nc2ccccc2s1	65.5%	15.3%	50.1%	37.7%	53.7%	50.7%	36.6%	55.6%	41.9%	-4.3% (active)	32	31.5%	72.4%	22.2%	71.9%	72.1%	68.2%	23.3%	–	–
C/C(=N\N=C\c1cc([N+](=O)[O-])ccc1Cl)c1ccc2c(c1)Nc1ccccc1S2	90.5%	48.5%	12.4%	-13.7% (active)	8.88% (active)	-43.5% (active)	31.3%	6.23% (active)	55%	44%	31.3	71.7%	–	-10.7% (active)	40.4%	40%	-4% (active)	55%	–	27.1%
